In all, about 33,000 sequences were measured (“E-score (-0.5 to 0.5)”: median about -0.012, highest 2% from about 0.27 on). The entries come from a sample that favours the highest values as a whole.

The assay addresses T1, Vhr1 (UniProt P40522).
T1 sequence: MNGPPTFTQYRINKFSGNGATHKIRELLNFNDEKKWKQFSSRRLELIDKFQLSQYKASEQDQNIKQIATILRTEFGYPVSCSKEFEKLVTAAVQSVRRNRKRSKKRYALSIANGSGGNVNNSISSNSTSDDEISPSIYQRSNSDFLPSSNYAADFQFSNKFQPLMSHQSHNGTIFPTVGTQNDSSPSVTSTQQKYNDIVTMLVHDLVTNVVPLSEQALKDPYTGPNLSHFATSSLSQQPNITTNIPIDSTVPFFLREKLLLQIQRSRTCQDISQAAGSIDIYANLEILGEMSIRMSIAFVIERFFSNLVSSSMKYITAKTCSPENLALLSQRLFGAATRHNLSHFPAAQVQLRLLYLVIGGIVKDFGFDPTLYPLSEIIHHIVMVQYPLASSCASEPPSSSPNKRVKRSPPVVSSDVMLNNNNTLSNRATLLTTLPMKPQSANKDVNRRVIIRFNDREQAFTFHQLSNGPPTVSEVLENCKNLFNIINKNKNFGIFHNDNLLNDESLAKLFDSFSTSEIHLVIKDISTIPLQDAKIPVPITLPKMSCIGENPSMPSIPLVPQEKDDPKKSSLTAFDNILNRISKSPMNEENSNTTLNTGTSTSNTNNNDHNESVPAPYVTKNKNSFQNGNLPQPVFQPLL
The assay can be described thus: PBM E-score (8-mer binding enrichment) (E-score (-0.5 to 0.5)); higher = stronger / more preferred TF binding. The settings on record: protein concentration: 200 nM; construct: GST-full length. The essentials:
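Bound GST-tagged yeast transcription factors, applied at about 100-200 nM to double-stranded universal all-10-mer Agilent arrays, were detected with fluorescent anti-GST. Scans were normalised with masliner. A modified Wilcoxon-Mann-Whitney statistic, the E-score, was assigned to each ungapped eight-base word pooled with its reverse complement by the Universal PBM Analysis Suite.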
On to GAGTCTCA, for which the “PBM E-score” value was determined as 0.256.
Regarding CAAGGGCC, the “PBM E-score” value was -0.201.
On to ACTGTTGG, for which the “PBM E-score” value was 0.034.
As to ACTGCCCC, the “PBM E-score” value was -0.0425.
Then ATGCCAGG, with 0.0307; and AAATGGAC, with -0.0108; and CCCCTCCC, with 0.171.
Then GAGTCAGA, with 0.447.
On to GACTCACA, for which the “PBM E-score” value turned out to be 0.44.
Then CTTTAACC, with -0.127.
Then AGAAGATG, with -0.183.
ACATTCAT: the “PBM E-score” value is 0.0173.
Then CGTCATAG, with -0.155.
Then CACGGTGG, with 0.273; and ATTCATGC, with 0.21.
Consider AACCGCCC, for which the “PBM E-score” value was 0.0139.
As to ACGACTGC, the “PBM E-score” value was -0.0133.
ACATCGCG: the “PBM E-score” value was 0.183.
As for GTATATAC, the “PBM E-score” value is 0.0568.
Then CTGAGCCA, with 0.247.
Then GCAGCCGA, with 0.0559; and AGCCGTCA, with -0.0405; and CTGATTCA, with 0.341.
As to CCGACTCC, the “PBM E-score” value was found to be 0.45.
In the case of TCACCCCA, the “PBM E-score” value amounted to 0.305.
On to TAGATTCA, for which the “PBM E-score” value was -0.0459.
Then ACGAGTCG, with 0.322; and TATGATGA, with 0.286.
ATGAGTGG: the “PBM E-score” value was found to be 0.162.
ATCACAAC: the “PBM E-score” value was determined as 0.00509.
For GGCCAAAC, the “PBM E-score” value was determined as -0.155.
Then ACCTTACT, with -0.129; and AGGACTTA, with -0.0181; and CCGCGCGC, with 0.258.
Then CGGGGTCC, with -0.227; and ACTCACTG, with 0.265; and GTCCGGAC, with 0.273.
Then CAGTACTC, with 0.117; and GTTAACGA, with -0.043.
Consider ACATAGAT, for which the “PBM E-score” value turned out to be -0.0848.
Then CGCTTGTC, with -0.0745; and AGCAATAA, with -0.0386; and AGAGTACT, with 0.0467.
Take CATGGAGG: the “PBM E-score” value was determined as -0.101.
Take AATTGTGG: the “PBM E-score” value was 0.00128.
Then GATCAACA, with -0.0766; and AATCATGA, with 0.331; and AAAGAGTC, with 0.0469.
Then CTAAGGAC, with -0.0588; and CGCCCTCA, with -0.16.
Then CCATAGTC, with 0.225.
Turning to CCAGACGC, the “PBM E-score” value was -0.029.
Then GCGGTCAC, with -0.00992.
Then GAGTCGGC, with 0.411; and CCCGACTA, with 0.206; and ACCACCCA, with 0.192.
Then CTGATTAC, with 0.278; and AGGAATCC, with 0.119.
Take CTAAAGAG: the “PBM E-score” value was found to be -0.0856.
As to CACGCGTA, the “PBM E-score” value is -0.0315.
Then GGGAACCA, with 0.176; and CACAATGG, with 0.176.
Then GGTCACGA, with 0.09; and TACGAAGA, with -0.0938; and AATTCGCG, with -0.02.
On to GGATCAAC, for which the “PBM E-score” value is -0.0769.
Then AGTAGTTA, with 0.0583.
Then AGTAGTCA, with 0.401; and CAGACTCC, with -0.0111; and CAACCTTC, with -0.171.
Turning to GAGGTTGA, the “PBM E-score” value was -0.131.
Then GAAGGGTA, with 0.0935.
Then CTCACTCA, with 0.0981.
As to CATGGGTA, the “PBM E-score” value is 0.27.
Then GCTGAGTA, with 0.0378; and GATTTTGA, with 0.0345; and ATTAGCAA, with 0.124.
For the sequence AATCACTA, the “PBM E-score” value is 0.267.
TATCAACA: the “PBM E-score” value was 0.172.
Then ACAGGGAC, with -0.138.
On to GGGCTGGA, for which the “PBM E-score” value was -0.0152.
With CGCCCGAC, the “PBM E-score” value is 0.342.
GACAGCAA: the “PBM E-score” value amounted to -0.0406.
Then CTGATCGA, with 0.0718.
With AGCGAGTA, the “PBM E-score” value turned out to be 0.119.
Then AGTCAGGG, with 0.356.
